Shiga inhibitor: A qHTS for Small Molecule Inhibitors of Shiga Toxin. Vero cells, Shiga toxin protein synthesis inhibition reporter. inhibition, % at 38.7 µM. actives 9.2% (n = 290,000); in the data active = inhibition mostly above about 28%, no sharp cut-off; inactive = mostly below about 43%; note: 0% is about no effect
CHX counter: Cycloheximide Counterscreen for Small Molecule Inhibitors of Shiga Toxin | cell reporter, cycloheximide protein synthesis inhibition counterscreen | max response, % | actives 12% (n = 300,000); in the data active = max response mostly above about 13%, no sharp cut-off; inactive = mostly below about 14%; note: read at 38.3 µM for the half of the compounds with a filed dose; 0% is about no effect
Lassa entry inh: qHTS for Inhibitors of binding or entry into cells for Lassa Virus; Potency, µM (titrated, usually from 37.9 µM), inactives show at the highest dose activity change, negative = inhibition, hits mostly inhibitors; AID 540256, 2011; actives 1.2% (n = 300,000); Lassa virus pseudotype entry inhibition, cell reporter; calls by dose curve; tested in HEK293 cells; note: potency is the fitted concentration of half-maximal effect; % is set by controls: 0 for no effect and ±100 for the full control effect; nearly all actives have a fitted effect of over 50% in size
Marburg entry inh: qHTS for inhibitors of binding or entry into cells for Marburg Virus; Marburg virus pseudotyped entry inhibition, cell reporter; Potency, µM (doses to about 37.8 µM), for inactives: at the highest dose activity change, negative = inhibition, actives largely listed as inhibitors; actives 1.8% (n = 300,000); calls by dose curve; tested in HEK293 cells; note: potency is the fitted concentration of half-maximal effect; % is set by controls: 0 for no effect and ±100 for the full control effect
* = called active by the depositor; [ ] = dose if it differs, or a comment. A selection: hits, their analogues and other compounds. The true share with any hit is near 12%.

What do the screens show for `Cc1ccc(NC(=O)CCC(=O)c2cccs2)cc1F`?
Shiga inhibitor: 42.3; CHX counter: 26.8*; Lassa entry inh: 1.8%; Marburg entry inh: 19.4%[46.1 µM]

Results for C/C(CC(=O)Nc1cccc2c1CCCC2)=N\NC(=O)c1ccccc1N ?
Shiga inhibitor: 115.8*; CHX counter: 30.8*; Lassa entry inh: 17.1%; Marburg entry inh: 13.6%

What do the screens show for `COc1ccc(/C=N/N2CCN(C)CC2)cc1OC`?
Shiga inhibitor: 2.9; CHX counter: 2.4; Lassa entry inh: 13.1%; Marburg entry inh: 18.3%

Results for Cc1nc(-c2ccc(S(=O)(=O)Oc3ccccc3Cl)s2)cs1 ?
Shiga inhibitor: 33.3*; CHX counter: 26.0*; Lassa entry inh: 8.3%[46.1 µM]; Marburg entry inh: -6.5%[46.1 µM]

What do the screens show for `CC(=O)NC(c1ccc(C)cc1)c1cc(Cl)c2cccnc2c1O` (stereo not drawn)?
Shiga inhibitor: -7.0; CHX counter: -1.5; Lassa entry inh: inconclusive; Marburg entry inh: 2.82µM*

How did Cc1cccc(NC(=O)c2cc(S(=O)(=O)NCc3ccc4c(c3)OCO4)ccc2F)c1C do in these assays?
Lassa entry inh: 2.9%[46.1 µM]

How did CC(C)CC(C(=O)Nc1ccccc1)N1C(=O)C2C3C=CC(C3)C2C1=O (stereo not drawn) do in these assays?
Shiga inhibitor: -1.7; CHX counter: -0.6; Lassa entry inh: 18.6%[46.1 µM]; Marburg entry inh: -8.9%[46.1 µM]

Results for COC(=O)c1ccc2c(c1)C(=O)/C(=C/c1ccc(O)cc1)O2 ?
Shiga inhibitor: 64.6*; CHX counter: 20.4; Lassa entry inh: inconclusive; Marburg entry inh: 13.1%

How did Cc1cc2c(cc1NC(=O)c1ccc(C(C)(C)C)cc1)n(C)c(=O)c(=O)n2C do in these assays?
Lassa entry inh: 16.4%[46.1 µM]

What do the screens show for `Cc1cc(=O)oc2cc(NC(=O)[C@H](CCCCN)NC(=O)[C@H](CC3CCCCC3)NC(=O)OCC3c4ccccc4-c4ccccc43)ccc12`?
Shiga inhibitor: -11.2; CHX counter: -6.9

Results for COC(=O)c1sc2nc(C)cc(C)c2c1N ?
Shiga inhibitor: 31.3; CHX counter: 8.9; Lassa entry inh: 20.5%[46.1 µM]; Marburg entry inh: inconclusive

How did CC(=O)[C@]12C[C@]3(C)CCCN(C(=O)N[C@@H]1c1ccccc1)C32 (stereo partly drawn) do in these assays?
Lassa entry inh: inconclusive; Marburg entry inh: 9.6%[14.2 µM]

How did CN1C=CC(=C2C=CN(C)C=C2)C=C1 do in these assays?
Shiga inhibitor: 3.3; CHX counter: 0.7

How did O=C(Nc1ccc2nccnc2c1)c1cnccn1 do in these assays?
Shiga inhibitor: 46.9*; CHX counter: 19.3*; Lassa entry inh: 11.1%; Marburg entry inh: 2.2%[46.1 µM]

How did Cc1cc2c(c(=O)n1Cc1ccccc1)C1O[C@](CCCCN3C(=O)c4ccccc4C3=O)(Cc3cc(C#N)ccc31)O2 do in these assays?
Shiga inhibitor: inactive; CHX counter: -1.8

How did CC(CCn1cccn1)NC(=O)c1cc(COc2ccc(F)cc2Cl)on1 (stereo not drawn) do in these assays?
Shiga inhibitor: 3.7; CHX counter: 1.5; Lassa entry inh: -8.1%[46.1 µM]; Marburg entry inh: 5.3%[46.1 µM]

How did CCOC(=O)CSc1nc(-c2cccs2)nc2c1c(=O)n(C)c(=O)n2C do in these assays?
Shiga inhibitor: 7.2; CHX counter: -1.3

How did Cn1cnnc1SCNC(=O)C(F)(F)F do in these assays?
Shiga inhibitor: 31.8; CHX counter: -2.1; Lassa entry inh: 2.6%; Marburg entry inh: 13.5%

How did O=C(Nc1ccc(Br)cc1)N1CCCC(O)C1 (stereo not drawn) do in these assays?
Shiga inhibitor: 69.7; CHX counter: 24.4*; Marburg entry inh: 8.3%[46.1 µM]

Results for COC(=O)C1=C(C)N(Cc2ccccc2)C(=NCCc2cccnc2)NC1c1ccccc1 (stereo not drawn) ?
Marburg entry inh: -11.4%[14.2 µM]

How did CNc1ccccc1C(=O)OCC(=O)c1ccc(F)cc1 do in these assays?
Shiga inhibitor: 121.6*; CHX counter: 80.1*; Lassa entry inh: -2.0%; Marburg entry inh: inconclusive

How did Cc1cc(Cl)ccc1OCC(=O)Nc1ccccc1NS(=O)(=O)c1cccs1 do in these assays?
Shiga inhibitor: 23.0; CHX counter: 23.5*

What do the screens show for `c1ccc(-n2cccc2CNC2CCCCC2)cc1`?
Shiga inhibitor: -2.0; CHX counter: -1.4; Lassa entry inh: 2.0%; Marburg entry inh: 20.6µM*

How did CC(C)=CCc1c2c(c3occ(-c4ccc(O)c(O)c4)c(=O)c3c1O)C=CC(C)(C)O2 do in these assays?
Lassa entry inh: 15.8µM*; Marburg entry inh: inconclusive

Results for Cc1cccc(NC(=O)c2ccc(Cl)c(S(=O)(=O)N3CCCC3)c2)n1 ?
Shiga inhibitor: 59.4*; CHX counter: 54.5*; Lassa entry inh: 2.0%; Marburg entry inh: inconclusive

How did O=C(Cn1nc(-c2ccccc2)c2cnc3ccc(F)cc3c21)NC1CCCC1 do in these assays?
Lassa entry inh: -14.1%[46.1 µM]

What do the screens show for `Cc1ccc(S(=O)(=O)NC(CCC(N)=O)C(=O)NCc2ccc3c(c2)OCO3)c(C)c1` (stereo not drawn)?
Lassa entry inh: -23.9%; Marburg entry inh: -0.9%[46.1 µM]

What do the screens show for `Cc1cc2nc3c(=O)n(C)c(=O)n(C)c3nc2cc1N=CN(C)C`?
Lassa entry inh: -1.5%[46.1 µM]; Marburg entry inh: -14.7%[46.1 µM]

Results for Cc1ccc(/C(C#N)=C\c2cn(C)c3ccccc23)cc1 ?
Shiga inhibitor: 25.3*; CHX counter: 18.6*; Marburg entry inh: -1.8%

How did CCOC(=O)c1c2c(n(-c3ccc(OC)cc3)c1C)C(=O)C(=O)c1ccccc1-2 do in these assays?
Lassa entry inh: 2.24µM*; Marburg entry inh: inconclusive

Results for O=[N+]([O-])c1ccc(/C=C/c2ccc3cccc([N+](=O)[O-])c3n2)cc1 ?
Shiga inhibitor: 24.3; CHX counter: 21.8*; Lassa entry inh: -15.0%; Marburg entry inh: inconclusive

What do the screens show for `O=C(Nc1ccc(F)cc1F)c1ccc2nc(N3CCOCC3)sc2c1`?
Shiga inhibitor: 49.1*; CHX counter: 17.6*

What do the screens show for `C=CCNCCCCOc1cccc(Br)c1`?
Shiga inhibitor: 19.1; CHX counter: -1.0; Lassa entry inh: -1.6%; Marburg entry inh: 12.6µM*

Results for CCN(c1ccc(OC)cc1)S(=O)(=O)c1nnc(NC(=O)COc2ccccc2)s1 ?
Shiga inhibitor: -9.2; CHX counter: -5.1

What do the screens show for `COC(=O)C(C)N1C(=O)S/C(=C\c2cc(C)n(-c3ccccn3)c2C)C1=O` (stereo not drawn)?
Shiga inhibitor: 90.2*; CHX counter: 43.3*; Lassa entry inh: inconclusive; Marburg entry inh: inconclusive

How did Cc1csc(NC(=O)c2ccc3c(=O)n4c(nc3c2)CCCCC4)n1 do in these assays?
Shiga inhibitor: 62.9*; CHX counter: 26.9*

How did O=C(Nc1nc2ccc(Cl)cc2s1)C1CCCO1 (stereo not drawn) do in these assays?
Shiga inhibitor: 106.0*; CHX counter: 42.6*; Lassa entry inh: inconclusive; Marburg entry inh: inconclusive

What do the screens show for `O=C(Cn1nc(-c2ccccc2)nc(Cc2ccccc2)c1=O)Nc1ccc(Cl)cc1`?
Lassa entry inh: 1.9%[46.1 µM]

Screening data: PubChem, National Center for Advancing Translational Sciences (NCATS)
